Screens: PubChem, University of Kansas High Throughput Screening Laboratory
Pf apPOL block = Pf-apPOL DNA polymerase inhibition | AID 1794808 | Recombinant Pf-apPOL, molecular beacon fluorescence, 1.5 h | hit rate 0.25% among 210,000 | inhibition, % at 10 µM
mHTT-CaM PPI inh = inhibitors of human mutant huntingtin-calmodulin interaction; P42858; inhibition, % at 15 µM; AlphaScreen His-mHTT/GST-CaM binding, luminescence; AID 1671202; hit rate 3.6% among 190,000;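 note: 0% = both proteins with DMSO and 100% = one protein alone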
* = called active by the depositor. This is one part of a sample in which hits are shown more often than they occur. Cut-off read from the data, not from the text of the source: active = inhibition above about 50%; inactive = the rest.

Screening COc1ccc(CNC(=O)c2cc3ccccn3c2)cc1 returned Pf apPOL block 0 and mHTT-CaM PPI inh 7.
`O=c1cc(C(F)(F)F)[nH]n1-c1ccccc1` gave Pf apPOL block 6.
Screening CNC(=O)Nc1ccc(C2(C(=O)N3CCN(c4cccc(Cl)c4)CC3)CCC2)cc1 returned Pf apPOL block 1 and mHTT-CaM PPI inh 67*.
Screening CC(C)c1c(C2CCN(C(=O)C3CCC3)CC2)noc1N returned Pf apPOL block -6 and mHTT-CaM PPI inh -3.
Screening Cc1ccc(C(=O)N2CCCC2c2ccccc2C)cc1 (stereo not drawn) returned Pf apPOL block 0 and mHTT-CaM PPI inh -9.
`Cn1nccc1C(=O)N1CCCC(c2nc(CCNC(=O)C3CC3)cs2)C1` (stereo not drawn) gave Pf apPOL block 4 and mHTT-CaM PPI inh -8.
Screening Cn1nc(C(=O)NCc2ccccc2)c2c1CCN(C(=O)c1ccc(F)cc1)C2 returned Pf apPOL block 3 and mHTT-CaM PPI inh 19.
Screening O=C(/C=C/c1ccco1)Nc1c2c(nn1-c1ccc([N+](=O)[O-])cc1)CSC2 returned Pf apPOL block -4 and mHTT-CaM PPI inh 98*.
Cc1ccc(C2CC(c3cccs3)n3ncnc3N2)cc1 (stereo not drawn) was read as Pf apPOL block -2 and mHTT-CaM PPI inh 4.
Screening COc1ccc(-c2nc3ccc(C)cn3c2NC(=O)C(Cl)Cl)cc1OC returned Pf apPOL block 33 and mHTT-CaM PPI inh 52*.
Screening O=C(Cn1ccc2c(=O)[nH]ccc21)Nc1ccc(Cl)cc1 returned Pf apPOL block 46 and mHTT-CaM PPI inh 15.
`Cc1nn(CC(=O)NCc2cccs2)c(C)c1[N+](=O)[O-]` gave Pf apPOL block -8 and mHTT-CaM PPI inh -5.
Cn1cc(Br)c(C(=O)Nc2ccc(Br)cc2)n1 was read as Pf apPOL block -4 and mHTT-CaM PPI inh -15.
CCOc1ccc(C2C(C(=O)c3ccco3)=C(O)C(=O)N2CCCN2CCOCC2)cc1 (stereo not drawn) was read as Pf apPOL block 0 and mHTT-CaM PPI inh 2.
CC1=C/C(=N\OC(=O)c2ccccc2Cl)C(C)=CC1=O was read as Pf apPOL block -6 and mHTT-CaM PPI inh inactive.
COc1cccc(C2=NC(C)(CC(C)C)NC(c3ccccc3O)C2)c1 (stereo not drawn) was read as Pf apPOL block -1 and mHTT-CaM PPI inh 98*.
For N#Cc1c(-c2ccccc2)cc(-c2cccs2)nc1Br the results were Pf apPOL block -4 and mHTT-CaM PPI inh -9.
COc1ccc(Cl)cc1NC(=O)C(Cc1ccccc1)N1C(=O)C2C3CCC(C3)C2C1=O (stereo not drawn) was read as Pf apPOL block -1 and mHTT-CaM PPI inh 32.
COc1cc(OC)cc(C(=O)Nc2c3c(nn2-c2cccc(C)c2C)CSC3)c1 was read as Pf apPOL block -3 and mHTT-CaM PPI inh 18.
`O=[N+]([O-])c1ccc(NCCNS(=O)(=O)Cc2ccccc2)cc1` gave Pf apPOL block -4 and mHTT-CaM PPI inh 6.
Cc1cc(C2CCCN2C(=O)Nc2ccc(F)cc2)no1 (stereo not drawn) was read as Pf apPOL block 2 and mHTT-CaM PPI inh -5.
Screening COc1ccc(C(=O)N2CCC(c3nc(C(=O)N4CCCC4)c(C)o3)CC2)cc1F returned Pf apPOL block -6 and mHTT-CaM PPI inh 19.
`Cc1ccc(-c2nocc2CCC(=O)NCc2ccccc2C)cc1` gave Pf apPOL block -2 and mHTT-CaM PPI inh -16.
COc1ccc(NC(=O)CN(c2ccc(Cl)cc2)S(=O)(=O)c2ccccc2)cc1OC was read as Pf apPOL block -6 and mHTT-CaM PPI inh 76*.
Screening COc1ccc(OC)c(CN2CCc3nc(N4CCC(C)CC4)ncc3C2)c1 returned Pf apPOL block -2 and mHTT-CaM PPI inh 52*.
For Cc1nn(Cc2ccc(Cl)c(Cl)c2)c(C)c1NC(=O)c1noc2c1CCCC2 the results were Pf apPOL block -4 and mHTT-CaM PPI inh 100*.
CCCn1cc(C2=CCN(C(=O)NCc3ccc(OC)cc3)CC2)c2cccnc21 was read as Pf apPOL block -1 and mHTT-CaM PPI inh 24.
For COc1ccc(C(=O)Nc2nc(CC(=O)NCc3cccs3)cs2)cc1 the results were Pf apPOL block -1 and mHTT-CaM PPI inh 1.
For CC(C)c1ccc(/C=C2\Sc3ccccc3C2=O)cc1[N+](=O)[O-] the results were Pf apPOL block -2 and mHTT-CaM PPI inh 40.
`COc1ccc(C2CC(=O)Nc3n[nH]c(-c4ccc(Cl)cc4)c32)c(OC)c1` (stereo not drawn) gave Pf apPOL block -3 and mHTT-CaM PPI inh 39.
`COc1cc2c(cc1OC)C(C(CCC(C)C)C(N)=O)=NC(C)(C)C2` (stereo not drawn) gave Pf apPOL block 13 and mHTT-CaM PPI inh 5.
`Cc1ccccc1NC(=O)CN1CCC(c2nc(-c3ccncc3)no2)CC1` gave Pf apPOL block -1 and mHTT-CaM PPI inh -7.
O=C(Cc1c[nH]c2ncccc12)NCc1ccccc1 was read as Pf apPOL block -1 and mHTT-CaM PPI inh 1.
`Cc1ccc(C2=N/C(=C\c3sccc3C)C(=O)O2)cc1` gave Pf apPOL block -2 and mHTT-CaM PPI inh 4.
For OCCN=c1scc(-c2ccc(Br)cc2)n1-c1ccccc1 the results were Pf apPOL block -1 and mHTT-CaM PPI inh 60*.
C1=CC2CC1CC21COC(c2ccc3oc4ccccc4c3c2)OC1 (stereo not drawn) was read as mHTT-CaM PPI inh -17.
CCOc1ccccc1NC(=O)c1c(NCc2cc(OC)ccc2OC)sc2c1CCC2 was read as Pf apPOL block -19 and mHTT-CaM PPI inh 16.
`COc1ccc(Nc2nc(Nc3ccc(O)cc3)nc(C)c2[N+](=O)[O-])cc1` gave Pf apPOL block -4 and mHTT-CaM PPI inh 78*.
For COc1ccc(C2=NN3C(C2)c2ccccc2OC32CCCCC2)cc1 (stereo not drawn) the results were Pf apPOL block -12 and mHTT-CaM PPI inh 25.
`COc1cccc(CN2CCc3nc(N4CCC(C)CC4)ncc3C2)c1OC` gave Pf apPOL block -3 and mHTT-CaM PPI inh 23.
For COc1cc(C(=O)O)c(C2Oc3ccccc3C3CC(c4ccccc4)=NN32)cc1OC (stereo not drawn) the results were Pf apPOL block -5 and mHTT-CaM PPI inh 50*.
Screening O=c1c2ccccc2nc2c3ccccc3c(NCc3ccco3)nn12 returned Pf apPOL block -2 and mHTT-CaM PPI inh 65*.
CCCC1CCc2c(sc(NC(=O)c3cccnc3)c2C(N)=O)C1 (stereo not drawn) was read as Pf apPOL block 5 and mHTT-CaM PPI inh 7.
For Cc1ccc(N2COc3ccc(Cl)cc3C2)cc1 the results were Pf apPOL block -5 and mHTT-CaM PPI inh 64*.
`O=[N+]([O-])CC(c1ccc2c(c1)OCO2)c1c[nH]c2ccccc12` (stereo not drawn) gave Pf apPOL block -6 and mHTT-CaM PPI inh 20.
Screening COc1ccc(OC)c(C2Sc3ccccc3NC3=C2C(=O)c2ccccc23)c1 (stereo not drawn) returned Pf apPOL block -55 and mHTT-CaM PPI inh 71*.
For Cc1ccc([C@H]2C[C@H](O)[C@@H](n3cc(C4CC4)nn3)CN2CC2CCCCC2)cc1 the results were Pf apPOL block -1 and mHTT-CaM PPI inh 86*.
For Cc1ccc(Cl)cc1NC(=O)N1CCC2(CC1)Nc1cc(F)ccc1-n1cccc12 the results were Pf apPOL block 0 and mHTT-CaM PPI inh 29.
For CCOc1cc(/C=C2\C(=O)ON=C2C)cc(Br)c1OCc1ccc(C)cc1 the results were Pf apPOL block -5 and mHTT-CaM PPI inh 89*.
`Cc1ccc(C(=O)N2CCC(CC(=O)NCCCN(C)c3ccccc3)CC2)cc1` gave Pf apPOL block -4 and mHTT-CaM PPI inh 51*.
